Sampled rows, rich in hits. Any-hit rate of the full collection: about 9.3%.
HCV inhibitor: qHTS Assay for Inhibitors of Hepatitis C Virus (HCV); Huh7.5.1 HCVcc-Cre infection, luciferase reporter, 44 h; Potency, µM (doses to about 41.8 µM), for inactives: at the top dose activity change, negative = inhibition, actives largely listed as inhibitors; 340,000 tested, 3.4% active; AID 651820, 2012; further: potency means the concentration at half of the fitted maximal effect
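HCVcc-Cre virus at an moi near 0.5 was added right after compound to cells cultured 4 h from seeding (1,000 cells/well). Luciferase activity was determined 44 h later, 15 min after substrate addition at RT.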
Sm TGR block: qHTS Assay for the Inhibitors of Schistosoma Mansoni Peroxiredoxins; purified TGR, DTNB reduction, TNB absorbance 405 nm; Potency, µM (series often up to 114 µM), without a hit: at the top dose activity change, negative = inhibition, hits mostly inhibitors; 360,000 tested, 3% active; AID 485364, 2010; further: potency means the concentration at half of the fitted maximal effect; nearly all actives have a fitted effect of over 60% in size
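TGR 20 nM + NADPH 100 uM (dispensed conc.), cpd preinc 15 min RT; start with NADPH (500 uM addition) then DTNB (15 mM addition). Kinetic TNB absorbance, 405 nm filter. Four-parameter Hill fit across titration.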
VACV mCherry inh: qHTS for Stage-Specific Inhibitors of Vaccinia Orthopoxvirus: mCherry Reporter Primary qHTS; 310,000 tested, 0.63% active; Potency, µM (doses to about 36.5 µM), for the others: at the highest dose activity change, negative = inhibition, hits mostly inhibitors; Vaccinia virus mCherry reporter infection, fluorescence; AID 720579, 2013; calls by dose curve; tested in A549 cells; further: potency means the concentration at half of the fitted maximal effect; nearly all actives have a fitted effect of over 35% in size
VACV Venus inh: qHTS for Stage-Specific Inhibitors of Vaccinia Orthopoxvirus: Venus Reporter Primary qHTS | 330,000 tested, 0.46% active | Potency, µM (doses to about 36.5 µM), for inactives: top-dose activity change, negative = inhibition, usual class: inhibitors | Vaccinia virus Venus reporter expression, fluorescence; calls by dose curve; tested in A549 cells; further: potency means the concentration at half of the fitted maximal effect; nearly all actives have a fitted effect of over 30% in size
HCMV inh: qHTS Assay for inhibitors of the human cytomegalovirus (HCMV); HFF cells, HCMV-luciferase reporter, 72 h; hits give low values; activity change, negative = inhibition, % at 57.5 µM; 410,000 tested, 4.5% active; AID 1259415, 2018; in the data active means activity change below about -60%; inconclusive means no clear call, values can overlap the other calls; inactive means above about -39%
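Inhibition of viral replication was scored as loss of reporter luminescence in HFFs infected with HCMV-luciferase (MOI 1 PFU/cell) for 72 h; compounds tested at 2 doses, normalized to buffer and Salinomycin controls.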
FMDV antiviral: High Throughput Screening for Foot and Mouth Disease Virus Antivirals; 410,000 tested, 1.2% active; FMDV antiviral cell-based qHTS; AID 1159524, 2015; Potency, µM (top dose mostly 57.9 µM), for inactives: top-dose activity change, negative = inhibition, hits mostly inhibitors; calls by dose curve; tested in HEK293T cells; further: read-out not given here; potency means the concentration at half of the fitted maximal effect; nearly all actives have a fitted effect of over 45% in size
Numbers without * were called inactive; i = inactive; ? = inconclusive; nt = not tested or not shown; + = active, no number; [ ] = dose if it differs, or a comment. Unless noted, the call rests on the fitted dose curve; in most records, active means well fitted curve in the direction sought with a large enough effect; inconclusive means small, poorly fitted or top-dose-only effect, or another doubt; inactive means no such curve, though single readings can be large; an effect the other way counts as inactive or inconclusive. On the % scale 0 is the no-effect control and ±100 the full control effect.

SMILES	HCV inhibitor	Sm TGR block	VACV mCherry inh	VACV Venus inh	HCMV inh	FMDV antiviral
Cc1noc(C)c1COc1ccccc1C(=O)N1CCN(S(=O)(=O)c2ccccc2Br)CC1	?	nt	nt	nt	-86.4*	?
CCn1c(SCC(=O)c2ccc(C)cc2)nnc1-c1ccoc1C	-19.4%	?	i	-12.6%	-30.7	14.5%
COc1ccc(-c2onc(C)c2C)cc1S(=O)(=O)NCC(C)c1ccccc1 (stereo not given)	nt	4.8%	i	-27.8%	-25.9	-1.9%
CC1=CCC2C(=O)N(c3ccc(C(=O)Nc4ccccc4Cl)cc3)C(=O)C2C1 (stereo not given)	-6.0%	-2.4%	nt	nt	-102.5*	0.0%
CCn1cc(C(=O)NCc2ccc3c(c2)OCO3)c(=O)c2ccc(C)nc21	16.5%	-15.5%	nt	nt	nt	nt
O=C(C[n+]1cccc(C(=O)Nc2ccccc2)c1)c1ccc([N+](=O)[O-])cc1	11.2µM*	-26.9%	-26.3%	-3.0%	17.9	3.1%
O=c1oc2c(CN3CCOCC3)c(O)c(Cl)cc2c2c1CCCC2	25.9%	44.7µM*	-15.6%[1.46 µM]	-1.1%	-24.8	-1.1%
CCS(=O)(=O)Nc1c(C(=O)O)[nH]c2ccccc12	0.0%	?	-4.4%	7.8%	-107.8*	43.5%
CCOc1cccc2sc(N(Cc3cccnc3)C(=O)C3CCCCC3)nc12	nt	10.0%	-22.6%	-8.2%	+	-2.7%
COc1ccc(NC(=O)/C(C#N)=C/c2ccc(Sc3nncn3C)c([N+](=O)[O-])c2)cc1	13.3%	-15.6%	-16.5%	-25.6%	27.7	31.6µM*
COc1cccc(N2CCN(Cc3nc4scc(-c5ccccc5)c4c(=O)[nH]3)CC2)c1	12.6µM*	-1.4%	?	?	-61.5*	?
O=C(O)CC1(c2ccccc2)C(=O)c2ccccc2C1=O	2.8%	16.8%[11.4 µM]	nt	nt	3.0	5.3%
CCOC(=O)C1(Cc2ccccc2)CCCN(CCCn2cccn2)C1 (stereo not given)	6.2%	-9.7%	-11.8%	-8.1%	-29.7	4.8%
CCCCCN(C(=O)CCC(=O)OCC(=O)N1CCCCC1CC)c1c(N)n(CCCC)c(=O)[nH]c1=O (stereo not given)	2.3%	nt	-17.5%	-2.4%	-8.2	-9.5%
COC(C[C@@H]1O[C@H]1[C@@H](O)[C@@H](C)OCc1ccccc1)OC	-19.3%	13.1%	i	-3.1%	-11.4	-9.0%
Cc1nc2c(ccc3nc(NC(=O)C(c4ccccc4)c4ccccc4)sc32)s1	10µM*	2.0%	?	?	0.8	12.6µM*
COc1ccc(NC(=O)N(C)C[C@H]2Oc3c(NC(=O)c4ccncc4)cccc3C(=O)N([C@H](C)CO)C[C@@H]2C)cc1	13.7%	nt	i	-4.5%	-1.3	0.0%
Cc1cccc(-c2nc(=S)c3c(o2)CCCC3)c1	11.8%	-3.7%	nt	nt	54.2	2.7%
COC(=O)CN1C(=O)C2(C(C#N)=C(N)Oc3n[nH]c(-c4cccs4)c32)c2ccccc21 (stereo not given)	-8.5%	50.1µM*	-19.1%	-7.3%	22.9	-0.4%
CN(C)CCCNC(=O)/C(=C\c1ccc(-c2cccc([N+](=O)[O-])c2)o1)NC(=O)c1ccccc1	?	nt	?	-2.7%	-66.1*	-22.4%
CCOC(=O)[C@]12Cc3cc(C)ccc3[C@H]1N(C1CCCCC1)C(=O)c1ccccc12	nt	nt	?	?	-103.5*	7.94µM*
CCN(CC)S(=O)(=O)c1ccc(NC(=O)C(C)N(c2ccc(OC)cc2)S(C)(=O)=O)cc1 (stereo not given)	10µM*	?	nt	nt	-11.6	-15.1%
O=S(=O)(NCC(c1ccco1)S(=O)(=O)c1cccs1)c1ccccc1 (stereo not given)	nt	0.199µM*	-10.9%	-11.8%	-29.9	21.0%
COc1ccc(N2CCC(CNC(=O)Nc3ccc(C)c(C)c3)C2)cc1 (stereo not given)	-5.7%[8.37 µM]	?	-26.7%	-25.7%	10.8	-2.4%
Cc1ccnn1-c1ccc(C(=O)N2CCCN(S(=O)(=O)c3ccc(F)cc3)CC2)cc1	2.7%	-2.7%	nt	nt	-5.1	-16.8%
SMILES	HCV inhibitor	Sm TGR block	VACV mCherry inh	VACV Venus inh	HCMV inh	FMDV antiviral
COc1cccc(/C=N/NC(=O)c2ccncc2)c1OC(=O)c1ccc(Br)cc1	?	-7.4%	4.47µM*	-28.8%	nt	-15.4%
CCOC(=O)C1(CCc2ccccc2)CCN(Cc2cccc3c2OCO3)CC1	10µM*	-2.2%	-20.6%	-12.8%	?	?
COc1ccc(Br)cc1/C=C/C(=O)Nc1c(C)cccc1C	?	-0.8%	nt	nt	10.7	-7.3%
CC(=O)NC(c1ccco1)c1cc(Cl)c2ccccc2c1O (stereo not given)	nt	63.1µM*	nt	nt	4.1	-15.6%
O=C1CN=C(c2ccccc2)c2cc(Br)ccc2N1	14.5%	0.0%	nt	nt	-22.4	-0.1%
O=C1NC(c2cccs2)Nc2sc3c(c21)CCCC3 (stereo not given)	-2.4%	28.2µM*	nt	-19.3%	54.2	18.2%
CCOC(=O)C1=C(C)N=C(/N=C/N(C)C)SC1c1ccccc1 (stereo not given)	-11.6%	-0.8%	-15.6%	-11.3%	17.1	?
Cc1ccc2c(c1)C(c1ccc(F)cc1)N(C(=O)COc1ccc(Cl)cc1Cl)CC(=O)N2 (stereo not given)	nt	12.8%	-18.2%	-21.7%	-60.2*	?
CCc1cccc(C)c1NC(=O)NC1COc2ccccc2C1 (stereo not given)	nt	8.0%	-11.0%	-0.3%	12.3	-19.1%
Cc1ccc(C(=O)N/C(=C/c2ccco2)C(=O)NCC2CCCO2)cc1 (stereo not given)	4.2%	-19.1%	-3.0%	3.2%	-15.3	-0.7%
O=C(NCCc1ccccc1)C1CCCN(S(=O)(=O)c2cccc3nsnc23)C1 (stereo not given)	-20.8%	-3.6%	-6.8%	-16.9%	-8.2	-25.2%
C=CCn1c(COc2ccc3c(c2)CCCC3)nnc1SCC(=O)Nc1cccc(SC)c1	11.2µM*	30.8%	nt	nt	25.1	-26.5%
COc1ccc(NC(=O)c2ccc(-n3nc(C)cc3C)cc2)cc1OC	7.08µM*	7.7%	nt	-10.5%	18.0	3.5%
CN(C(=S)Nc1ccc(SC(F)F)cc1)C(c1ccccc1)c1ccccc1	?	-26.3%	nt	nt	-72.5*	-12.7%
